HIF-2a inh – HIF-2a reporter inhibitors, primary screen, luminescence, 786-0 RCC cells | 786-0 RCC cells HIF-2a reporter, luciferase luminescence, overnight | AID 624352, 2012 | 360,000 tested, 0.72% active | inhibition, % at 18.8 µM;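 active = inhibition of the luminescence signal of 40% or more relative to plate controls, in a single-dose primary screen at 18.75 µM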
CF NFkB inh – inhibitors of PAF-induced NF-kB signaling, primary screen, cell-based, GFP fluorescence, uHTS; KKLEB NF-kB-GFP reporter, GFP fluorescence overnight; inhibition, % at 5 µM; 360,000 tested, 0.86% active;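 active = at least 50% inhibition at 5 µM, scaled per plate between neutral and stimulator controls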;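 note: PAF is a Pseudomonas aeruginosa culture filtrate used as stimulus; plate controls were PAF-stimulated DMSO wells for no effect and unstimulated DMSO wells for full effect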
MITF TRPM1 inh – inhibitors of MITF-dependent TRPM1 promoter reporter, primary screen, cell-based, SK-MEL-5, single point, luciferase. SK-MEL-5 TRPM1 promoter luciferase, 24 h. inhibition, % at 12.5 µM. 330,000 tested, 0.83% active;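 active = mean inhibition across replicates of 60% or more, whatever share of single replicates reaches that level; inconclusive = some that reach 60%, reason not given; inactive = mean inhibition across replicates below 60%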
Peg3 prom inh-1 – Peg3 promoter-driven luciferase inhibitors, primary screen, cell-based, HeLa, luciferase luminescence; 360,000 tested, 1.7% active; inhibition, % at 20 µM; HeLa PEG-Prom luciferase reporter, overnight;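 active = inhibition of at least 50% at 20 µM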
Shn3 inh set2 – reduction of Shn3 3'UTR firefly luciferase signal, primary screen, Schnurri-3 inhibitor project, cell-based, Clone20 osteoblasts, set 2 | Clone20 osteoblast Shn3 3'UTR firefly luciferase, 24 h | inhibition, % at 12.5 µM | 360,000 tested, 0.52% active;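 active = mean inhibition of at least 75% with every replicate also reaching 75%; inconclusive = mean inhibition at least 75% but some replicate below; inactive = mean inhibition below 75%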;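 note: 0% = median of neutral control wells and 100% = pilot-screen positive control compound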
KKLEB cytotox – cytotoxicity in KKLEB CF airway cells, primary screen, cytotoxicity control for CF NF-kB inhibitor project, cell-based, uHTS, fluorescence assay plates | KKLEB CF airway cells viability, ATPlite luminescence, overnight; active compounds read low; cells stimulated with P. aeruginosa culture filtrate | activity change (cytotoxicity), % at 5 µM | 360,000 tested, 0.36% active;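 active = corrected activity change at or below -50% at 5 µM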
Peg3 prom inh-2 – Peg3 promoter reporter inhibitors, retest, confirmation, cell-based, HeLa, luciferase reporter, single concentration | shares compounds with Peg3 prom inh-1 | HeLa PEG-Prom luciferase reporter, luminescence, overnight | inhibition, % at 20 µM | 1,300 tested, 84% active;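 active = at 20 µM dose, 40% or more inhibition averaged across four replicates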
* = called active by the depositor; ? = inconclusive; . = no result given. In the library only some 2.8% were active in any assay of this set; here they are far more common.

SMILES	HIF-2a inh	CF NFkB inh	MITF TRPM1 inh	Peg3 prom inh-1	Shn3 inh set2	KKLEB cytotox	Peg3 prom inh-2
O=C(Nc1ccc(CN2CCCCC2)cc1)Nc1ccc(Br)cc1Cl	5	22	-35	67*	4	-31	96*
CC1=CC(=C2C(=O)c3ccccc3C2=O)C=C(C)O1	-225	-47	-26	-172	-44	14	.
CCC(C(=O)Nc1ccccc1C(=O)N1CCCC1)N1C(=O)c2ccccc2C1=O (stereo not drawn)	17	12	7	8	-5	-12	.
O=c1[nH]c(=O)n(Cc2ccccc2)c2c1C(C(F)(F)F)(C(F)(F)F)N=C(c1ccco1)N2	9	-3	3	24	6	-7	.
O=C(Nc1ncc([N+](=O)[O-])s1)c1ccc2c(c1)OCO2	61*	46	65*	70*	30	-11	64*
CN(C)CCNc1ncnc2c1ncn2[C@H]1CN(Cc2ccc(-c3ccccc3)cc2)C[C@@H](CO)O1	-3	10	.	80*	3	-5	75*
CCNC(=O)c1c(NC(=O)c2cc(-c3cc(C)ccc3O)n[nH]2)sc2c1CCCC2	-10	19	-13	60*	-12	-33	17
CCn1c(SCC(=O)Nc2oc(C)c3c(C)n[nH]c(=O)c23)nnc1-c1ccco1	-4	3	.	8	-26	-10	.
CC1(C)CC(NC(=O)c2sc3cc(Cl)ccc3c2Cl)CC(C)(C)N1	-48	5	-8	91*	32	-13	100*
CCCCN(Cc1ccccc1)c1ncnc2nc[nH]c12	-142	31	.	-213	-21	5	.
COc1ccc(CNC(=O)CN(Cc2ccc(F)cc2)C(=O)c2csnn2)cc1	4	-3	-4	-1	-7	1	.
CC(O)CNCc1ccccc1C(F)(F)F (stereo not drawn)	11	10	10	-9	0	-13	.
CC1(C)Oc2cc3oc(-c4cc(O)cc(O)c4)cc3cc2CC1O (stereo not drawn)	38	-7	50	59*	46	-10	65*
Cc1ccc(NC(=O)c2nc[nH]c2C(=O)NCCCCNC(=O)c2[nH]cnc2C(=O)Nc2ccc(C)cc2)cc1	-4	86*	3	74*	38	-83*	43*
O=C1/C(=C/c2ccccc2)CCc2ccc(Cl)nc21	12	-4	36	76*	-25	4	11
CCn1cc(CN2CCC(n3nccc3NC(=O)CCOc3ccccc3)CC2)c(C)n1	13	-11	-3	0	0	-4	.
CCCCCCN1C=CC(=C2C(=O)c3ccccc3C2=O)C=C1	39	-20	80*	58*	68	-58*	43*
CCOc1ccc(C(=O)O/N=C(\N)c2ccccn2)cc1	68*	13	67*	114*	84	-28	95*
CCc1ccc(Oc2coc3cc(OCC(=O)Nc4cc(C)ccc4C)ccc3c2=O)cc1	5	14	42	54*	25	-20	43*
C[C@@H](NCCCn1cnc2c(OCc3ccccc3)ncnc21)c1cccc2ccccc12	-23	17	69*	92*	-12	-19	86*
COC(=O)c1ccccc1-n1cccc1C(=O)NP(=O)(N1CCOCC1)N1CCOCC1	5	7	-5	16	-5	2	.
NC(=O)C1(N2CCCCC2)CCN(S(=O)(=O)c2cc(Cl)ccc2Cl)CC1	5	6	-5	2	-13	-17	.
O=S(=O)(c1cccc(F)c1)N1CCN(c2nc(-c3cccnc3)nc3ccccc23)CC1	-37	-3	13	53*	15	-16	55*
O=C(NCc1cccc(C(F)(F)F)c1)C1C(=O)Nc2ccccc2C(=O)N1C1CCCC1 (stereo not drawn)	15	.	.	.	.	.	.
CCC(=O)N1CCC1(C)C(=O)Nc1ncc(C)s1 (stereo not drawn)	0	-6	.	3	1	4	.
SMILES	HIF-2a inh	CF NFkB inh	MITF TRPM1 inh	Peg3 prom inh-1	Shn3 inh set2	KKLEB cytotox	Peg3 prom inh-2
CCc1nc(Nc2ccc(N3CCN(C(C)=O)CC3)cc2)c2oc3ccccc3c2n1	-59	-11	-6	79*	31	1	68*
CN(C)S(=O)(=O)Nc1cc(F)cc(F)c1	9	4	0	-2	14	-1	.
O=C(Nc1nc2cc3c(cc2s1)OCO3)C1=COCCO1	55*	8	83*	62*	73	-28	64*
CC(C)(C)NC(=O)CN1CCN(C(=O)CCl)CC1	-7	1	-5	-9	-30	13	.
COc1ccc(NC(=O)c2cc3c(CO)cnc(C)c3oc2=Nc2cccc(C)c2)c(OC)c1	4	8	-10	89*	22	-1	25
CCCCN1C(C)=CC(=C2C(=O)c3ccccc3C2=O)C=C1C	-55	7	9	-41	15	-23	.
CC(C)N1CC2(CC(c3ccc(Cl)cc3Cl)=NO2)CN1C(=O)c1ccc(C(C)(C)C)cc1 (stereo not drawn)	-12	-11	.	1	70	-2	.
CC(C)N1CCC1(C)C(=O)Nc1nc2ccccc2[nH]1 (stereo not drawn)	-3	-20	.	-5	-22	17	.
COc1cc(Nc2c3ccccc3nc3ccccc23)cc(OC)c1OC	46*	-96	?	107*	55	5	99*
Cc1nnc(NC(=O)c2ccc(S(=O)(=O)N3CCc4ccccc4C3)cc2)o1	14	9	-13	7	-2	-12	.
COC(=O)c1ccc2nc(-c3cccc(N)c3)cn2c1	37	-6	52	68*	46	-6	11
CS(=O)(=O)c1sc(C#N)c2c1C(=O)CC(c1ccccc1)C2 (stereo not drawn)	95*	81*	87*	98*	46	-38	97*
CCc1ccc(/C=C2\SC(=S)N(CCCC(=O)NC3=NCCS3)C2=O)cc1	83*	5	.	72*	49	-18	71*
Cc1cccc(NC(=O)CSc2nc3ccccc3c3nc(CCc4c(C)n[nH]c4C)nn23)c1	-7	31	-4	57*	75	-42	58*
CC1CCc2nc(NC(=O)Cc3cccs3)sc2C1 (stereo not drawn)	-290	17	-126	-352	-68	-8	.
CN(C)CCc1cc2c(c3c1ccc1ccccc13)OCO2	34	-38	5	93*	1	-3	93*
